Results filed as inconclusive are left out. The source made the active and inactive calls. The call rests on the fitted dose curve; in most records, active means well fitted curve in the direction sought with a large enough effect; inconclusive means small, poorly fitted or top-dose-only effect, or another doubt; inactive means no such curve, though single readings can be large; an effect the other way counts as inactive or inconclusive. Where a SMILES comes first, the peptide text is derived from it.
Columns and labels:
[1] = target: Calcium and integrin-binding protein 1 (Homo sapiens) (UniProt Q99828); assay: Primary qHTS for Identification of Calcium Integrin Binding Protein 1 (CIB1) Competitor (AID 1508620);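 further: GST tagged CIB1 binding a fluorescein labelled alphaIIb integrin peptide tracer; top concentration of the series differs between compounds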
Outline: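 Fluorescence polarization competition: CIB1-GST (1 uM final) preincubated with compound 15 min at room temperature, then FITC-labeled alphaIIb peptide (100 nM final) added for another 15 min. Polarization read at Ex 480/Em 540.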

[2] = Primary qHTS for inhibitors of nuclear receptor binding SET domain protein 2 (NSD2) in an isogenic RCH-ACV NSD2 p.E1099K mutant (9B) (AID 1645876); further: nearly all actives have a fitted effect of over 70% in size
[3] = Primary qHTS for inhibitors of nuclear receptor binding SET domain protein 2 (NSD2) in an RCH-ACV wild type WT cells (2C) (AID 1645877); further: nearly all actives have a fitted effect of over 70% in size

Measured: Potency

Chain of Calcium and integrin-binding protein 1 (Homo sapiens) (Q99828 whole entry, looked up): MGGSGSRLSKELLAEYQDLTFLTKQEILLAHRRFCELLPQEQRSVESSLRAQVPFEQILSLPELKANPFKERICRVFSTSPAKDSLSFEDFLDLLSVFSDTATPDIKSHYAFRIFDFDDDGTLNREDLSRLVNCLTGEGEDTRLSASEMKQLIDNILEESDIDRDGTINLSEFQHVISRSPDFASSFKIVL

C[C@]1(OC(=O)/C=C/c2ccccc2)C[C@@H](O)[C@]2(O)C=CO[C@@H](O[C@@H]3O[C@H](CO)[C@@H](O)[C@H](O)[C@H]3O)[C@@H]21
inactive: [1] | [2] | [3]

COc1cc(C(C)=O)ccc1O[C@@H]1O[C@H](CO[C@@H]2OC[C@@H](O)[C@H](O)[C@H]2O)[C@@H](O)[C@H](O)[C@H]1O
inactive: [1] | [2] | [3]

CC(=O)OCC1=C[C@@H]2OC(=O)C3=CO[C@@H](O[C@@H]4O[C@H](CO)[C@@H](O)[C@H](O)[C@H]4O)[C@H]1[C@@H]32
inactive: [1] | [2] | [3]

N#CC1C(=O)N=C(c2cc(Cl)ccc2O)C=C1c1cc(OCc2ccccc2)cc(OCc2ccccc2)c1 (configuration not stated)
inactive: [1] | [2] | [3]

Cc1c(NC(=O)N2CCOCC2)ccc2c1c1ccccc1n2C(C)C
inactive: [1] | [2] | [3]

CC(C)C1NC(=O)CNC(=O)C2CCCN2C(=O)C(Cc2c[nH]c3ccccc23)NC(=O)CNC(=O)C(Cc2ccc(O)cc2)NC(=O)CNC1=O (configuration not stated) (cyclo(GVGYGWP); configuration not given here)
inactive: [1] | [2] | [3]

CCc1cccc2c3c([nH]c12)[C@@](CC)(CC(=O)O)OCC3
inactive: [1] | [2] | [3]

O=C(OC[C@H]1O[C@H](O[C@]2(CO)O[C@H](CO)[C@@H](O)[C@@H]2O)[C@H](O)[C@@H](O)[C@@H]1O)c1ccc(O)cc1
inactive: [1] | [2] | [3]

OCC1OC(Oc2cc(O)cc(/C=C/c3ccc(OC4OC(CO)C(O)C(O)C4O)cc3O)c2)C(O)C(O)C1O (configuration not stated)
inactive: [1] | [2] | [3]

From PubChem BioAssay (NCATS)
